The supplement of paper PMC12532568
Structures can show the parent of a compound that is named as a salt.

The compounds below were run on Danio rerio larvae Tg(actc1b:ZsGreen-LC3), 3 dpf (assay: LC3 puncta relative area vs vehicle, with NH4Cl (autophagic flux) (log2 fold change); higher = more autophagy). Settings: 10 µM; treatment time 16 h; NH4Cl: + 100 mM, 4 h.
Protocol: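 Transgenic Tg(actc1b:ZsGreen-map1lc3) zebrafish larvae (2 dpf) were treated for 16 h with Tocris library compounds at 10 µM (n = 12 larvae per compound). Skeletal-muscle LC3 puncta area relative to body area was measured by high-content confocal imaging before and after 4 h of 100 mM NH4Cl (autophagic flux), normalised to vehicle (DMSO), and reported as log2 fold change.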

Row | SMILES | LC3 puncta (log2)
1 | c1ccc(CN2CCC3(CCc4ccccc43)CC2)cc1 [L-693,403 maleate] | 0.655
2 | N[C@@H](C(=O)O)c1ccc(O)c(C(=O)O)c1 [(R)-3-Carboxy-4-hydroxyphenylglycine] | 0.421
3 | N[C@@H](CSS(=O)(=O)O)C(=O)O [S-Sulfo-L-cysteine sodium salt] | 0.324
4 | Brc1c(NC2=NCCN2)ccc2nccnc12 | 0.713
5 | COc1ccc(CCN(C)CCc2ccc(OC)c(OC)c2)cc1OC [YS-035 hydrochloride] | 0.374
6 | CSc1ccc2c(c1)C(N1CCN(C)CC1)Cc1ccccc1S2 (stereo not given) [Methiothepin maleate] | -0.129
7 | CN1CCN(C2=Cc3ccccc3Oc3ccc(Cl)cc32)CC1 | 0.934
8 | NC(=O)Nc1sc(-c2ccc(F)cc2)cc1C(N)=O | 0.588
9 | CC(C)NC[C@H](O)COc1ccc(CC(N)=O)cc1 [(S)-(-)-Atenolol] | 0.611
10 | C1COC(NC(C2CC2)C2CC2)=N1 [Rilmenidine hemifumarate] | 0.305
11 | O=C(O)c1cc(=O)c2c(Cl)cc(Cl)cc2[nH]1 [5,7-Dichlorokynurenic acid] | 0.00257
12 | O=C(O)C=C1CCCc2ccccc2C1O (stereo not given) | -0.285
13 | CC(CCc1ccc(O)cc1)NCCc1ccc(O)c(O)c1 (stereo not given) [Dobutamine hydrochloride] | 0.472
14 | CC(N)(Cc1ccc(O)c(O)c1)C(=O)O (stereo not given) | 0.209
15 | NS(=O)(=O)c1cccc2c1c([N+](=O)[O-])cc1nc(O)c(O)nc12 | 0.16
16 | C=C1C(=O)O[C@H]2[C@H]1CC/C(C)=C/CC[C@@]1(C)O[C@@H]21 [Parthenolide] | 0.46
17 | NC(N)=NC(N)=Nc1cccc(Cl)c1 [m-Chlorophenylbiguanide hydrochloride] | 0.782
18 | CNC(=O)c1cc2c(cn1)[nH]c1ccccc12 | 0.446
19 | CNCCCCOc1ccccc1Cc1ccccc1 [Bifemelane] | 0.532
20 | CN(C)CCCn1cc(C2=C(c3c[nH]c4ccccc34)C(=O)NC2=O)c2ccccc21 | 0.575

Row | SMILES | LC3 puncta (log2)
21 | CC1(C(=O)O)NCCc2cc(O)c(O)cc21 (stereo not given) [Salsolinol-1-carboxylic acid] | 0.429
22 | Cc1ccc2c(c1)c1c3n2CCNC3CCC1 (stereo not given) [Pirlindole mesylate] | 0.527
23 | CCN(CC)CCOCCOC(=O)C1(c2ccccc2)CCCC1 [Carbetapentane citrate] | 0.392
24 | N=C(N)S/C=C\C(=O)O [ZAPA sulfate] | 0.0813
25 | COC(=O)C1=C(C)NC(C)=C(C(=O)OCCSc2ccccc2)C1C (stereo not given) | 0.664
26 | CC(=O)NCC(=O)N[C@H](CCC(=O)O)C(=O)O [N-Acetylglycyl-D-glutamic acid] | 0.237
27 | N[C@H](C(=O)O)c1ccc(C(=O)O)c(O)c1 [(S)-4-Carboxy-3-hydroxyphenylglycine] | -0.0785
28 | CC1=C(/C=C/C(C)=C/C=C/C(C)=C/C(=O)O)C(C)(C)CCC1 [Retinoic acid] | 1.64
29 | NS(=O)(=O)c1cc2c(cc1Cl)NC(C1CC3C=CC1C3)NS2(=O)=O (stereo not given) [Cyclothiazide] | 0.416
30 | CCCCCCN(CCCCCC)C(=O)Cc1c(-c2ccc(F)cc2)[nH]c2ccccc12 | 0.295
31 | COc1cc2c(CCNC(C)=O)c[nH]c2cc1Cl [6-Chloromelatonin] | 0.198
32 | COc1ccc([C@@H]2Sc3ccccc3N(CCN(C)C)C(=O)[C@@H]2OC(C)=O)cc1 [Diltiazem hydrochloride] | 0.194
33 | CC(=O)N[C@@H](Cc1c[nH]c2ccccc12)C(=O)OCc1cc(C(F)(F)F)cc(C(F)(F)F)c1 | 0.108
34 | NC(=O)CCCCn1ccc(NC(N)=NCC(F)(F)F)n1 | 0.72
35 | O=C1CN(/N=C/c2ccc(-c3ccc([N+](=O)[O-])cc3)o2)C(=O)N1 [Dantrolene, sodium salt] | 0.404
36 | CN(C)CCCSC(=N)N [Dimaprit dihydrochloride] | 0.561
37 | COc1cc2nc(N3CCN(C(=O)c4ccco4)CC3)nc(N)c2cc1OC [Prazosin hydrochloride] | 0.478
38 | c1ccc2oc(C3=NCCN3)cc2c1 [2-BFI hydrochloride] | -0.32
39 | CC(C)(Oc1ccc(Cl)cc1)C(=O)O [Clofibric acid] | 0.77
40 | O=C(O)c1cccnc1C(=O)O [Quinolinic acid] | 0.453
